# From PubChem BioAssay AID504834 (National Center for Advancing Translational Sciences (NCATS), 2011)
# About 22,000 (6.9%) of roughly 320,000 compounds were called active. About 27% were inconclusive and are not listed. Calls follow the shape of the dose curve; as a rule, active = well fitted inhibition curve with a large enough effect; inconclusive = small, poorly fitted or top-dose-only effect, or another doubt; inactive = no such curve, though single readings can be large or run the other way. The entries come from a sample that favours actives as a whole. A call without a number means that no potency is given here.
# Experiment: Primary qHTS for delayed death inhibitors of the malarial parasite plastid, 96 hour incubation
# Conditions: P. falciparum luciferase reporter growth; series mostly up to 28.7 µM
# Procedure, shortened: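 Infected RBCs, 2% Hct / 0.05% parasitemia final; luciferase-reporter P. falciparum; cpd 96 h, 37 C, 5% CO2; luciferase detection reagent; luminescence.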
# Potency is read from the fitted curve at half-maximal effect.
SMILES,Potency,"activity change, negative = inhibition"
COC(=O)Cc1ccc(OC(=O)C2CCN(S(=O)(=O)c3ccc(OC)c(OC)c3)CC2)cc1,inactive,
COc1ccc(NS(=O)(=O)c2ccc(NC(=O)c3ccc(N(C)S(C)(=O)=O)cc3)cc2)cc1,inactive,
CC(OC(=O)CNC(=O)c1cccc(F)c1)C(=O)NC1CCCCC1C (stereo not given),inactive,
COc1ccc(S(=O)(=O)n2cnc3ccccc32)c(C)c1,inactive,
Cc1noc(C)c1C(=O)OCC(=O)N1CCN(S(=O)(=O)c2ccc3ccccc3c2)CC1,inactive,
COc1ccc(C(=O)NCCNc2ccc([N+](=O)[O-])cn2)cc1,inactive,
CC(C)CN(C(=O)c1ccc2c(c1)OCO2)C1CCS(=O)(=O)C1 (stereo not given),inactive,
CCCCSc1nc2ccccc2[nH]1,inactive,
CCn1c(SCC(=O)NC2CCCC2)nnc1-c1ccoc1C,inactive,
CCCOC(=O)c1[nH]c2c(c1C)C(=O)CC(c1cc(OC)c(OC)c(OC)c1)C2 (stereo not given),11.7 µM (active),
CCC(=O)Nc1sc(C(=O)N2CCCCC2)c(C)c1C#N,14.7 µM (active),
COc1ccc(NC(=O)CCC(=O)Nc2nnc(C3CCCCC3)s2)cc1,inactive,
COc1ccc(S(=O)(=O)n2nc(C)c(S(=O)(=O)N3CCOCC3)c2C)cc1,inactive,
CCCc1c(C(=O)N/N=C(\C)CCc2ccc(OC)cc2)nnn1-c1nonc1N,inactive,
O=C(CN1C(=O)COc2ccccc21)NCCN1CCc2ccccc2C1,inactive,
O=C(NNC(=O)c1cccc(S(=O)(=O)Nc2ccc(Cl)cc2)c1)c1ccc(=O)[nH]c1,inactive,
COc1cc(C=O)c(Br)cc1OCC(=O)NCc1ccccc1,11.7 µM (active),
CC(C)CC(=O)N1CCN(Cc2cccc(Cl)c2)CC1,inactive,
Cc1nc(Cl)c2oc3ccccc3c2n1,inactive,
CCOCCCNC(=S)N1CCC(NC(=O)C2CCCCC2)CC1,inactive,
CNC(=O)CSc1nnnn1-c1ccc(C)cc1C,inactive,
Cc1nc(SCC(=O)N2CCc3ccccc3C2)c2c(C)c(C)sc2n1,inactive,
CCCCOP(=O)(c1ccc(N(C)C)cc1)C(O)c1cc(OC)ccc1OC (stereo not given),inactive,
O=c1[nH]c(CSc2ccccc2)nc2c1oc1ccccc12,5.22 µM (active),
O=C(NCCc1ccccn1)c1nc(Cn2cc([N+](=O)[O-])cn2)no1,inactive,
COc1ccc(CN2CCCC(N3CCc4ccccc4C3)C2)c(O)c1 (stereo not given),8.28 µM (active),
Cc1nn(C(C)(C)C)c(OC(=O)CC(C)C)c1S(=O)(=O)c1ccccc1,9.28 µM (active),

SMILES,Potency,"activity change, negative = inhibition"
CCn1c(SCC(=O)c2ccc3ccccc3c2)nnc1-c1cccs1,inactive,
Cc1ccc(-c2csc(NC(=O)C3=COCCO3)n2)cc1C,6.57 µM (active),
C[C@H](OC(=O)n1ccnc1)[C@@H]1O[C@@]2(C)CCC[C@@H]1O2,inactive,
COc1ccc(-n2nc(C(=O)Nc3cc(OC)c(OC)c(OC)c3)c3ccccc3c2=O)c(OC)c1,8.28 µM (active),
O=C(C1CCC1)N1CCN(c2ccccc2)CC1,inactive,
CC(C)(C)c1cc[n+](-c2[nH]c(=O)sc2/C=N/N=C(\[O-])c2ccccc2)cc1,inactive,
COc1cc(C(=O)NNC(=O)c2ccc(S(=O)(=O)N3CCCCC3)cc2)cc(OC)c1OC,inactive,
CC(C)(C)C(=O)NC1CC2CCCC(C1)N2C(=O)Nc1ccccc1F (stereo not given),inactive,
Cc1ccc(S(=O)(=O)NCCCn2ccnc2)cc1C(=O)NC(C)C,inactive,
CC(NC(=O)COc1cccnc1[N+](=O)[O-])c1ccc(Cl)cc1Cl (stereo not given),inactive,
CCOc1ccc(S(=O)(=O)N2CCC(c3ccccc3)CC2)cc1C(=O)O,inactive,
O=C1CSC(=S)N1c1ccc(Cl)c(Cl)c1,inactive,
COc1cc(NC(=O)CCS(=O)(=O)c2ccc3c(c2)oc(=O)n3C)cc(OC)c1,1.47 µM (active),
COc1cc(Cl)c(C)cc1NC(=O)CN1CCCCCC1,inactive,
Cn1cccc1C(=O)N1CCc2ccccc2C1,inactive,
CCCc1ccc(OCC(O)CN2CCN(CCO)CC2)cc1 (stereo not given),10.4 µM (active),
COc1cc(C(=S)NCc2ccccc2)cc(Br)c1O,inactive,
COc1cccc(OC)c1C(=O)Nc1ccc2c(c1)n(C)c(=O)n2C,inactive,
O=C(NC1CC2CCCC(C1)N2C(=O)N1CCCCC1)C1CCCCC1 (stereo not given),14.7 µM (active),
NC(=O)c1ccc(-c2csnn2)cc1,inactive,
Cc1csc(NC(=O)CSc2ccc(-c3ccc(F)cc3)nn2)n1,,-36.6% [at 1.15 µM] (inactive)
O=S(=O)(c1cccc(-c2cn3ccccc3n2)c1)N1CCCC1,inactive,
C=CCCN(Cc1ccccc1)S(=O)(=O)c1ccccc1Br,inactive,
Cc1cccc(NC(=O)Cn2c(=O)n(Cc3ccccc3)c(=O)c3c(C)c(C)sc32)c1,14.7 µM (active),
O=C(NC1CCN(C(=S)Nc2ccc(Cl)cc2)CC1)C1CCCCC1,inactive,
CCn1nnnc1SCC(=O)Nc1ccc(N(C)C)cc1,inactive,
CC(=O)c1c(C)n(-c2ccc(N(C)C)cc2)c2ccc(OCC(N)=O)cc12,9.28 µM (active),

SMILES,Potency,"activity change, negative = inhibition"
CCN(CC)C(=O)Oc1ccc(Br)cc1C(=O)Nc1ccc(F)c(Cl)c1,11.7 µM (active),
Cn1c(CCC(=O)Nc2ccccc2F)nnc1SCC(=O)Nc1ccccc1Cl,inactive,
COc1ccccc1OCCC(=O)OCC(=O)NCc1ccccc1,inactive,
COc1ccc(S(=O)(=O)N2CCC(C(=O)N3CCc4ccccc4C3)CC2)cc1OC,8.28 µM (active),
CN=C1S/C(=C\c2ccc(Sc3ccc(Cl)cc3)o2)C(=O)N1C,inactive,
Cc1cc(NC(=O)CSC2=NS(=O)(=O)c3cc(Cl)ccc3N2)no1,inactive,
COc1cc(C(=O)NCc2cc3cc(Cl)ccc3n2C)cc(OC)c1OC,inactive,
COc1ccc2ccccc2c1/C=N/NC(=O)c1cc(C)[nH]n1,inactive,
COc1ccccc1C(=O)OCC(=O)NCCNC(=O)COC(=O)c1ccccc1OC,inactive,
CCOc1ccc(NC(=O)CN(C)C(=O)c2c(C)noc2C)cc1OCC,inactive,
CSc1ccccc1OCc1cc(C(=O)N2C[C@H]3CC[C@H]2C3)no1,inactive,
O=[N+]([O-])c1ccc(C=Nc2ccc(Cl)cc2Cl)s1,inactive,
O=C(CN1C(=O)COc2ccc(Cl)cc21)Nc1ccc(N2CCOCC2)cc1,inactive,
Nc1nnn(CC(=O)N/N=C/c2ccc(O)cc2)n1,inactive,
COCCCn1c(SCC(=O)NC2CCCC2)nnc1-c1ccccc1,inactive,
C[C@@H](Nc1nc(-c2ccccc2)nc2c1oc1ccccc12)C(=O)O,inactive,
Cc1cc(S(=O)(=O)NC2CCCC2)ccc1-n1cnnn1,inactive,
CN(C(=O)CN1C(=O)CCSc2ccc(S(=O)(=O)N3CCCC3)cc21)c1ccccc1,inactive,
CCOc1cc(CN2CCN(C(=O)CC(C)C)CC2)ccc1OC,inactive,
COc1ccc(C(=O)N(C)CC(O)c2ccccc2)cc1OC1CCN(C(C)=O)CC1 (stereo not given),inactive,
CCOc1ccc(CCNC(=O)COC(=O)CCS(=O)(=O)c2ccc(C)cc2)cc1OCC,inactive,
COC(=O)c1ccc(COC(=O)c2cnc(Cl)c(Cl)c2)cc1,inactive,
CCN(C(=O)CSc1ncnc2sccc12)c1c(N)n(Cc2ccccc2)c(=O)[nH]c1=O,inactive,
[2H]C(CCOS(N)(=O)=O)c1ccccc1 (stereo not given),inactive,
CCn1c(Cc2ccc(OC)cc2)nnc1SCC(=O)Nc1ccc(N2CCOCC2)cc1,inactive,
COc1ccc(S(=O)(=O)N2CCCC(C(=O)NCCCn3ccnc3)C2)cc1OC (stereo not given),inactive,
Cc1ccc(C(O)P(=O)(OC(C)C)c2ccc(N(C)C)cc2)cc1 (stereo not given),inactive,

SMILES,Potency,"activity change, negative = inhibition"
C=CCn1c(COc2ccccc2C)nnc1SCC(=O)O,inactive,
CCOc1ccc(NC(=O)COc2ccc(C(=O)N3CCC(C(N)=O)CC3)cc2OC)cc1,inactive,
NS(=O)(=O)c1ccc(CCNC(=O)CN2C(=O)c3ccccc3S2(=O)=O)cc1,inactive,
Cc1nn(CC(=O)NC2CCCCC2)c(=O)c2cccn12,inactive,
CCC(C(=O)N1CCN(S(=O)(=O)c2sc(C(=O)O)c(C)c2C(=O)O)CC1)c1ccccc1 (stereo not given),inactive,
CCN1CCN(C(=O)N(Cc2ccc(Cl)cc2)S(=O)(=O)c2ccc(C)cc2)CC1,inactive,
Nn1c(Cc2cccc3ccccc23)nnc1SCC(=O)N1CC(=O)Nc2ccccc21,inactive,
O=C(COc1ccccc1)Nc1ccc(C(=O)N2CCCC2)cc1,inactive,
COc1ccc(C(=O)NC2CC2)cc1OC1CCN(Cc2ccc(SC)cc2)CC1,inactive,
CC(=O)Nc1ccc(NC(=O)CSc2nnc(C3CC3)n2-c2ccccc2)cc1,inactive,
O=C(OCC(=O)N1CCN(C(=O)c2ccco2)CC1)c1cccc(O)c1,inactive,
O=S(=O)(c1cccc(-c2nnc(SC(F)F)n2-c2ccccc2)c1)N1CCCCC1,7.38 µM (active),
O=C(CCCN1C(=O)/C(=C/c2cccs2)SC1=S)Nc1ccc(O)cc1,inactive,
COc1ccc(CC(=O)Nc2c3c(nn2-c2cccc(Cl)c2)CS(=O)C3)cc1 (stereo not given),1.47 µM (active),
COc1ccc(-n2nc3c(N4CCC(C(=O)NCc5ccccc5)CC4)nnc(C)c3c2C)cc1,13.1 µM (active),
CCN(CC)S(=O)(=O)c1ccc(NC(=O)c2cnc(C)cn2)cc1,inactive,
Clc1cccc(CN2COc3c(cc(Cl)c4cccnc34)C2)c1,0.329 µM (active),
Cc1ccc2c(cnn2C(=O)CCC(=O)NC2CCCC2)c1,inactive,
COc1ccc(S(=O)(=O)N2CCC(C(=O)N3CCCC3)CC2)cc1C,inactive,
COc1ccc(S(=O)(=O)N2CCCCC2)cc1Br,inactive,
O=C(CSc1n[nH]c(-c2cccnc2)n1)Nc1ccc(Cl)cc1,inactive,
Oc1c(CN2CCCC2)cc(COCc2ccccc2)c2cccnc12,2.08 µM (active),
O=S(=O)(c1cccc(-c2nnc3n2CCCCC3)c1)N1CCOCC1,inactive,
CC(C)=CCCC(C)CN1CCC(n2nccc2NC(=O)c2ccccc2)CC1 (stereo not given),14.7 µM (active),
